Screen size: about 5,500 compounds; about 2,000 (36%) were called active. Roughly 18% stayed inconclusive and do not appear here. Cut-off read from the data, not from the text of the source: active = normalized growth mostly below about 0.91 (no sharp cut-off); inconclusive = no clear call, values can overlap the other calls; inactive = mostly above about 0.92. Some of the results follow.
Assay: chemical genetic growth profiling, strain panel (AID 1159580);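 note: tested at 20 µM; growth read once vehicle control cultures reached saturation at 30 °C; 1 = growth at the plate median or of vehicle wells; lower values mean less growth of the strain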
Settings: growth OD

Measured: normalized growth

Cc1cc(O)c(C)c(O)c1C(=O)O
inactive: S. cerevisiae deletion strains, locus YJR066W, strain TOR1, stronger effect = lower value 0.948 | S. cerevisiae deletion strains, locus YKL009W, strain mrt4, stronger effect = lower value 1.01 | S. cerevisiae deletion strains, locus YKL068W, stronger effect = lower value 0.982 | S. cerevisiae deletion strains, locus YKL085W, strain MDH1 (second series), stronger effect = lower value 0.997 | S. cerevisiae deletion strains, locus YKL085W, strain MDH1, stronger effect = lower value 0.997 | S. cerevisiae deletion strains, locus YKL160W, strain elf1, stronger effect = lower value 1.02 | S. cerevisiae deletion strains, locus YKR001C, strain vps1, stronger effect = lower value 0.971 | S. cerevisiae deletion strains, locus YKR026C, strain gcn3, stronger effect = lower value 0.983 | S. cerevisiae deletion strains, locus YKR091W, strain srl3, stronger effect = lower value 0.99 | S. cerevisiae deletion strains, locus YLL001W, strain dnm1, stronger effect = lower value 1.01 | S. cerevisiae deletion strains, locus YLL026W, stronger effect = lower value 1 | S. cerevisiae deletion strains, locus YLL041C, strain sdh2, stronger effect = lower value 0.999 | S. cerevisiae deletion strains, locus YLR027C, strain aat2, stronger effect = lower value 0.983 | S. cerevisiae deletion strains, locus YLR039C, strain RIC1, stronger effect = lower value 0.982 | S. cerevisiae deletion strains, locus YLR058C, strain SHM2, stronger effect = lower value 1.01 | S. cerevisiae deletion strains, locus YLR102C, strain apc9, stronger effect = lower value 0.987 | S. cerevisiae deletion strains, locus YLR113W, strain HOG1, stronger effect = lower value 0.99 | S. cerevisiae deletion strains, locus YLR221C, strain rsa3, stronger effect = lower value 0.991 | S. cerevisiae deletion strains, locus YLR258W, strain gsy2, stronger effect = lower value 0.994 | S. cerevisiae deletion strains, locus YLR262C, strain YPT6 (second series), stronger effect = lower value 0.944 | S. cerevisiae deletion strains, locus YLR262C, strain YPT6, stronger effect = lower value 0.972 | S. cerevisiae deletion strains, locus YLR268W, strain sec22, stronger effect = lower value 1.01 | S. cerevisiae deletion strains, locus YLR320W, strain mms22, stronger effect = lower value 0.983 | S. cerevisiae deletion strains, locus YLR342W, strain FKS1 (second series), stronger effect = lower value 0.972 | S. cerevisiae deletion strains, locus YLR342W, strain FKS1, stronger effect = lower value 0.977 | S. cerevisiae deletion strains, locus YLR357W, strain rsc2, stronger effect = lower value 0.956 | S. cerevisiae deletion strains, locus YLR370C, strain arc18, stronger effect = lower value 0.988 | S. cerevisiae deletion strains, locus YLR371W, strain rom2, stronger effect = lower value 1 | S. cerevisiae deletion strains, locus YLR384C, strain iki3, stronger effect = lower value 0.998 | S. cerevisiae deletion strains, locus YLR418C, strain cdc73, stronger effect = lower value 0.943 | S. cerevisiae deletion strains, locus YML016C, strain PPZ1, stronger effect = lower value 0.924 | S. cerevisiae deletion strains, locus YML032C, strain rad52, stronger effect = lower value 1.03 | S. cerevisiae deletion strains, locus YML120C, strain ndi1, stronger effect = lower value 0.975 | S. cerevisiae deletion strains, locus YML124C, strain tub3, stronger effect = lower value 0.989 | S. cerevisiae deletion strains, locus YMR058W, strain fet3, stronger effect = lower value 0.974 | S. cerevisiae deletion strains, locus YMR078C, strain ctf18, stronger effect = lower value 0.984 | S. cerevisiae deletion strains, locus YMR125W, strain sto1, stronger effect = lower value 0.982 | S. cerevisiae deletion strains, locus YMR129W, stronger effect = lower value 0.996 | S. cerevisiae deletion strains, locus YMR205C, strain PFK2, stronger effect = lower value 0.977 | S. cerevisiae deletion strains, locus YMR223W, strain ubp8, stronger effect = lower value 0.988 | S. cerevisiae deletion strains, locus YMR231W, strain pep5, stronger effect = lower value 0.985 | S. cerevisiae deletion strains, locus YMR263W, strain SAP30, stronger effect = lower value 1.02 | S. cerevisiae deletion strains, locus YMR307W, strain GAS1, stronger effect = lower value 1.01 | S. cerevisiae deletion strains, locus YNL067W, strain RPL9B, stronger effect = lower value 0.979 | S. cerevisiae deletion strains, locus YNL071W, strain lat1, stronger effect = lower value 0.994 | S. cerevisiae deletion strains, locus YNL153C, strain GIM3, stronger effect = lower value 0.988 | S. cerevisiae deletion strains, locus YNL183C, strain NPR1, stronger effect = lower value 0.972 | S. cerevisiae deletion strains, locus YNL209W, strain ssb2, stronger effect = lower value 0.986 | S. cerevisiae deletion strains, locus YNL233W, strain BNI4, stronger effect = lower value 0.998 | S. cerevisiae deletion strains, locus YNL248C, strain rpa49, stronger effect = lower value 0.996 | S. cerevisiae deletion strains, locus YNL250W, strain rad50, stronger effect = lower value 0.946 | S. cerevisiae deletion strains, locus YNL271C, strain bni1, stronger effect = lower value 0.969 | S. cerevisiae deletion strains, locus YNL298W, strain CLA4, stronger effect = lower value 0.98 | S. cerevisiae deletion strains, locus YNL307C, strain MCK1, stronger effect = lower value 0.98 | S. cerevisiae deletion strains, locus YNL322C, strain KRE1 (second series), stronger effect = lower value 0.965 | S. cerevisiae deletion strains, locus YNL322C, strain KRE1, stronger effect = lower value 1 | S. cerevisiae deletion strains, locus YNR049C, strain mso1, stronger effect = lower value 0.983 | S. cerevisiae deletion strains, locus YNR052C, strain pop2, stronger effect = lower value 0.966 | S. cerevisiae deletion strains, locus YOL012C, strain htz1 0.903 | S. cerevisiae deletion strains, locus YOL147C, strain pex11, stronger effect = lower value 1.01 | S. cerevisiae deletion strains, locus YOR001W, strain rrp6, stronger effect = lower value 1 | S. cerevisiae deletion strains, locus YOR061W, strain CKA2, stronger effect = lower value 1.01 | S. cerevisiae deletion strains, locus YOR069W, strain VPS5, stronger effect = lower value 0.99 | S. cerevisiae deletion strains, locus YOR070C, strain gyp1, stronger effect = lower value 0.989 | S. cerevisiae deletion strains, locus YOR080W, strain dia2, stronger effect = lower value 0.974 | S. cerevisiae deletion strains, locus YOR083W, strain WHI5, stronger effect = lower value 1.03 | S. cerevisiae deletion strains, locus YOR106W, strain vam3, stronger effect = lower value 0.972 | S. cerevisiae deletion strains, locus YOR136W, strain idh2, stronger effect = lower value 0.986 | S. cerevisiae deletion strains, locus YOR144C, strain elg1, stronger effect = lower value 0.986 | S. cerevisiae deletion strains, locus YOR184W, strain ser1, stronger effect = lower value 1.05 | S. cerevisiae deletion strains, locus YOR231W, strain MKK1, stronger effect = lower value 1.03 | S. cerevisiae deletion strains, locus YOR265W, strain rbl2, stronger effect = lower value 1 | S. cerevisiae deletion strains, locus YOR270C, strain vph1, stronger effect = lower value 0.802 | S. cerevisiae deletion strains, locus YOR290C, strain snf2, stronger effect = lower value 0.956 | S. cerevisiae deletion strains, locus YOR316C, strain cot1, stronger effect = lower value 0.977 | S. cerevisiae deletion strains, locus YPL051W, strain arl3, stronger effect = lower value 1.02 | S. cerevisiae deletion strains, locus YPL055C, strain LGE1, stronger effect = lower value 1.01 | S. cerevisiae deletion strains, locus YPL078C, strain atp4, stronger effect = lower value 1 | S. cerevisiae deletion strains, locus YPL106C, strain sse1, stronger effect = lower value 0.926 | S. cerevisiae deletion strains, locus YPL240C, strain hsp82, stronger effect = lower value 1 | S. cerevisiae deletion strains, locus YPL256C, strain CLN2, stronger effect = lower value 1.03 | S. cerevisiae deletion strains, locus YPR119W, strain clb2, stronger effect = lower value 0.997 | S. cerevisiae deletion strains, locus YPR141C, strain kar3, stronger effect = lower value 0.973 | S. cerevisiae deletion strains, locus YPR163C, strain tif3, stronger effect = lower value 0.969 | S. cerevisiae deletion strains, locus YPR167C, strain met16, stronger effect = lower value 0.972 | S. cerevisiae deletion strains, strain wtn01, stronger effect = lower value 1.01 | S. cerevisiae strains, strain wild type, stronger effect = lower value 1
